Test results: the supplement of paper PMC9262897, “Low-cost anti-mycobacterial drug discovery using engineered E. coli” (Nature Communications, 2022)
Where a name gives a salt, the structure may show the parent alone. ± gives the standard deviation of the averaged measurements.

Tests used:
Experiment in all cases: growth (OD600 after 10 h); higher = more growth (less inhibition)
[1] = tested on: E. coli TESEC Alr+ wild-type control; conditions: compound 0.1 mM; raw OD600 reference: median of DMSO wells 0.241, cell-free background 0.041
Experimental: (§1)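 TESEC Mtb Alr E. coli, or the Alr+ wild-type control, in 384-well plates with Prestwick library compounds at 0.1 mM and 1% DMSO, across arabinose induction levels of 1E3 to 1E7 nM. Growth is read as OD600 after 10 h at 37 °C in triplicate biological replicates.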

E. coli TESEC Mtb Alr [2] = conditions: compound 0.1 mM
Experimental: as §1

E. coli TESEC Mtb Asd = conditions: compound 0.1 mM
Experimental: (§2)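 TESEC E. coli strains in which the native enzyme is deleted and replaced by arabinose-inducible Mtb Asd, DapB, CysH or TrpD, each grown in its selective medium. Strains were screened against the Prestwick library at 0.1 mM and 1% DMSO in 384-well format at low and high arabinose induction. Growth is read as OD600 after 10 h in triplicate.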

E. coli TESEC Mtb DapB = conditions: compound 0.1 mM
Experimental: as §2

[3] = tested on: E. coli TESEC Alr+ wild-type control; conditions: compound 0.1 mM; raw OD600 reference: median of DMSO wells 0.49, cell-free background 0.052
Experimental: (§3)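 TESEC Mtb Alr E. coli (ΔaraC ΔtolC ΔentC Δalr ΔdadX, arabinose-inducible Mtb Alr) or the Alr+ wild-type control strain, grown in defined M9-fructose medium without D-alanine in 96-well plates with Prestwick library compounds at 0.1 mM and 1% DMSO. Low Alr induction is 0.1 µM arabinose and high induction is 10 mM arabinose.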

E. coli TESEC Mtb Alr [4] = conditions: compound 0.1 mM; remark: listed apart in the source
Experimental: as §3

[5] = arabinose 1000 nM, raw OD600 reference: median of DMSO wells 0.294, cell-free background 0.041
[6] = arabinose 10000 nM, raw OD600 reference: median of DMSO wells 0.264, cell-free background 0.041
[7] = arabinose 100000 nM, raw OD600 reference: median of DMSO wells 0.201, cell-free background 0.041
[8] = arabinose 1000000 nM, raw OD600 reference: median of DMSO wells 0.193, cell-free background 0.041
[9] = arabinose 10000000 nM, raw OD600 reference: median of DMSO wells 0.146, cell-free background 0.041
[10] = arabinose induction (level): High, raw OD600 reference: median of DMSO wells 0.331, cell-free background 0.041
[11] = arabinose induction (level): Low, raw OD600 reference: median of DMSO wells 0.417, cell-free background 0.041
[12] = arabinose induction (level): High, raw OD600 reference: median of DMSO wells […], cell-free background 0.041
[13] = arabinose induction (level): Low, raw OD600 reference: median of DMSO wells 0.227, cell-free background 0.041
[14] = arabinose 100 nM, raw OD600 reference: median of DMSO wells 0.413, cell-free background 0.052
[15] = arabinose 10000000 nM, raw OD600 reference: median of DMSO wells […], cell-free background 0.052

SMILES | growth [1] | growth (E. coli TESEC Mtb Alr [2]; [5]) | growth (E. coli TESEC Mtb Alr [2]; [6]) | growth (E. coli TESEC Mtb Alr [2]; [7]) | growth (E. coli TESEC Mtb Alr [2]; [8]) | growth (E. coli TESEC Mtb Alr [2]; [9]) | growth (E. coli TESEC Mtb Asd; [10]) | growth (E. coli TESEC Mtb Asd; [11]) | growth (E. coli TESEC Mtb DapB; [12]) | growth (E. coli TESEC Mtb DapB; [13]) | growth [3] | growth (E. coli TESEC Mtb Alr [4]; [14]) | growth (E. coli TESEC Mtb Alr [4]; [15])
CCn1cc(C(=O)O)c(=O)c2cnc(N3CCNCC3)nc21 [Pipemidic acid] | 0.116 ± 0.0069 | 0.0801 ± 0.033 | 0.063 ± 0.0022 | 0.117 ± 0.0072 | 0.0845 ± 0.028 | 0.147 ± 0.0057 | 0.157 ± 0.019 | 0.149 ± 0.014 | 0.188 ± 0.0053 | 0.168 ± 0.0065 | 0.158 ± 0.008 | 0.156 ± 0.021 | 0.082 ± 0.0092
NCCc1ccc(O)c(O)c1 [Dopamine hydrochloride] | 0.1987 ± 0.0012 | 0.27 ± 0.012 | 0.274 ± 0.0041 | 0.201 ± 0.021 | 0.197 ± 0.022 | 0.144 ± 0.009 | 0.335 ± 0.051 | 0.281 ± 0.036 | 0.174 ± 0.0035 | 0.202 ± 0.032 | 0.624 ± 0.051 | 0.4196 ± 0.0037 | 0.333 ± 0.0035
CC(N/C(=N\C#N)Nc1ccncc1)C(C)(C)C (configuration not stated) [Pinacidil] | 0.223 ± 0.015 | 0.274 ± 0.011 | 0.257 ± 0.0097 | 0.219 ± 0.0078 | 0.137 ± 0.0036 | 0.138 ± 0.0067 | 0.369 ± 0.037 | 0.412 ± 0.03 | 0.19 ± 0.012 | 0.232 ± 0.022 | 0.446 ± 0.031 | 0.405 ± 0.012 | 0.359 ± 0.036
CCOc1ccc2c(c1)C(C)=CC(C)(C)N2 [Ethoxyquin] | 0.183 ± 0.0075 | 0.283 ± 0.015 | 0.249 ± 0.007 | 0.192 ± 0.017 | 0.118 ± 0.0015 | 0.227 ± 0.067 | 0.353 ± 0.083 | 0.305 ± 0.042 | 0.196 ± 0.0042 | 0.205 ± 0.024 | 0.3809 ± 0.0031 | 0.408 ± 0.0097 | 0.167 ± 0.068
COC(c1ccccc1)(c1ccccc1)[C@H](Oc1nc(C)cc(C)n1)C(=O)O [Ambrisentan] | 0.217 ± 0.0053 | 0.28 ± 0.0015 | 0.285 ± 0.0062 | 0.177 ± 0.024 | 0.224 ± 0.0037 | 0.13 ± 0.0029 | 0.284 ± 0.072 | 0.315 ± 0.053 | 0.191 ± 0.016 | 0.234 ± 0.021 | 0.535 ± 0.022 | 0.41 ± 0.008 | 0.354 ± 0.015
CCC(C)(C)c1ccc(CC(C)CN2C[C@@H](C)O[C@@H](C)C2)cc1 (some centres not stated) [Amorolfine hydrochloride] | 0.0552 ± 0.0076 | 0.107 ± 0.0069 | 0.0519 ± 0.0014 | 0.0591 ± 0.0048 | 0.04143 ± 0.00023 | 0.0502 ± 0.0026 | 0.237 ± 0.052 | 0.284 ± 0.031 | 0.168 ± 0.02 | 0.197 ± 0.017 | 0.0891 ± 0.0055 | 0.0639 ± 0.0015 | 0.0533 ± 0.0014
CC(=O)N(CC(O)CO)c1c(I)c(C(=O)NCC(O)CO)c(I)c(C(=O)NCC(O)CO)c1I (configuration not stated) [Iohexol] | 0.242 ± 0.011 | 0.285 ± 0.0098 | 0.276 ± 0.0072 | 0.221 ± 0.043 | 0.195 ± 0.004 | 0.1422 ± 0.0012 | 0.35 ± 0.046 | 0.414 ± 0.056 | 0.195 ± 0.014 | 0.201 ± 0.02 | 0.512 ± 0.11 | 0.418 ± 0.01 | 0.343 ± 0.022
Cc1ccnc(NS(=O)(=O)c2ccc(N)cc2)n1 [Sulfamerazine] | 0.245 ± 0.0069 | 0.293 ± 0.013 | 0.229 ± 0.0029 | 0.211 ± 0.0032 | 0.154 ± 0.0069 | 0.133 ± 0.004 | 0.437 ± 0.023 | 0.4484 ± 0.0033 | 0.21 ± 0.0031 | 0.228 ± 0.018 | 0.515 ± 0.075 | 0.42 ± 0.0052 | 0.334 ± 0.0087
COC(=O)C1=C(C)NC(C)=C(C(=O)OC2CCCN(Cc3ccccc3)C2)C1c1cccc([N+](=O)[O-])c1 (configuration not stated) [Benidipine hydrochloride] | 0.184 ± 0.005 | 0.148 ± 0.005 | 0.177 ± 0.012 | 0.168 ± 0.011 | 0.107 ± 0.0056 | 0.119 ± 0.024 | 0.162 ± 0.0021 | 0.157 ± 0.0085 | 0.17 ± 0.022 | 0.192 ± 0.016 | 0.295 ± 0.015 | 0.353 ± 0.018 | 0.122 ± 0.028
COc1c(N2CCNC(C)C2)c(F)cc2c(=O)c(C(=O)O)cn(C3CC3)c12 (configuration not stated) [Gatifloxacin] | 0.0447 ± 0.0053 | 0.0402 ± 0.00046 | 0.0396 ± 0.0002 | 0.04067 ± 0.00032 | 0.03983 ± 0.00029 | 0.0409 ± 0.00055 | 0.0508 ± 0.0018 | 0.0482 ± 0.0013 | 0.04873 ± 0.00025 | 0.04953 ± 0.00047 | 0.05293 ± 0.00023 | 0.0533 ± 0.00079 | 0.0521 ± 0.0016
CN1C(C)(C)CCCC1(C)C [Pempidine tartrate] | 0.245 ± 0.0082 | 0.307 ± 0.017 | 0.284 ± 0.0059 | 0.183 ± 0.026 | 0.196 ± 0.0024 | 0.143 ± 0.011 | 0.343 ± 0.023 | 0.434 ± 0.024 | 0.203 ± 0.024 | 0.239 ± 0.043 | 0.572 ± 0.089 | 0.4074 ± 0.0021 | 0.335 ± 0.011
COc1c2occc2c(OC)c2c(=O)cc(C)oc12 [Khellin] | 0.206 ± 0.0044 | 0.2539 ± 0.0022 | 0.245 ± 0.0065 | 0.189 ± 0.0037 | 0.149 ± 0.0057 | 0.1439 ± 0.00044 | 0.317 ± 0.081 | 0.35 ± 0.016 | 0.182 ± 0.0039 | 0.253 ± 0.1 | 0.418 ± 0.038 | 0.3963 ± 0.0035 | 0.306 ± 0.032
Cc1cc(CC(=O)O)n(C)c1C(=O)c1ccc(Cl)cc1 [Zomepirac sodium salt] | 0.22 ± 0.0032 | 0.261 ± 0.022 | 0.239 ± 0.0082 | 0.16 ± 0.0043 | 0.1938 ± 0.0017 | 0.121 ± 0.0027 | 0.473 ± 0.13 | 0.295 ± 0.069 | 0.187 ± 0.0096 | 0.247 ± 0.038 | 0.476 ± 0.083 | 0.392 ± 0.014 | 0.3428 ± 0.0013
Cc1ncc(CO)c(CO)c1O [Pyridoxine hydrochloride] | 0.258 ± 0.0075 | 0.302 ± 0.013 | 0.2532 ± 0.0016 | 0.238 ± 0.034 | 0.174 ± 0.0032 | 0.168 ± 0.017 | 0.344 ± 0.1 | 0.37 ± 0.022 | 0.215 ± 0.011 | 0.239 ± 0.04 | 0.544 ± 0.025 | 0.428 ± 0.0097 | 0.32 ± 0.013
